In ChEMBL document CHEMBL3433997, “St. Jude Leishmania screening dataset” (2016):

Molecular target: Hexose transporter 1 (Plasmodium falciparum) (UniProt O97467)
Assay: ST_JUDE_LEISH: Cytotoxicity at 2uM final concentration against transgenic Leishmania Mexicana promastigotes LmPfHT that are glucose transport deficient and complemented with the Plasmodium falciparum hexose transporter. Activity is measured by DNA content using SYBR green in vitro
Type: functional

| SMILES | inhibition |
| --- | --- |
| COc1ccc(C2C(C(=O)Nc3cc(Cl)c(OC)cc3OC)c3ccccc3C(=O)N2C)cc1 (stereo not given) | 1.49% |
| CCOC(=O)c1ccc(NC(=O)N(Cc2ccc(-c3ccc(CN4CCNCC4)cc3)cc2)Cc2cccnc2)cc1 | 2.09% |
| Cc1cccc2nc(-c3ccc(-c4cccc(NC(=O)c5cnn6cccnc56)c4)cc3)[nH]c12 | 11.7% |
| N=C(NCCc1ccc(Cl)c(Cl)c1)c1ccc2ccccc2c1 | -1.48% |
| O=C(Nc1cccc(CN2CCCN(Cc3ccsc3)CC2)c1)c1cc2ccccc2s1 | 0.58% |
| O=C(Oc1ccc(C2CNCCc3c2cc(OC(=O)c2ccc(O)cc2)c(OC(=O)c2ccc(O)cc2)c3Cl)cc1)c1ccc(O)cc1 (stereo not given) | 5.32% |
| O=C(NCC1CCCCC1)c1cc(=O)c2ccccc2o1 | 10.2% |
| O=S(=O)(Nc1cc2c(cc1O)CCNCC2)c1ccc(-c2ccc(Cl)cc2)cc1 | -0.71% |
| CCc1cn(C)c2c(N3CCCC3=O)cc(C(=O)N[C@@H](Cc3ccccc3)[C@H](O)CNCc3cccc(OC)c3)cc12 | 2.2% |
| CC(C)(CNC(=O)C1CCN(Cc2ccoc2)CC1)c1nc(-c2ccc(Cl)c(O)c2)c(-c2ccncc2)[nH]1 | 0.07% |
| COc1cc(CN/C(=N/c2ccc(-c3ccccc3)cc2)Nc2ccc(C#N)cc2O)cc(OC)c1 | 0.59% |
| O=C(Nc1ccc(OC2CCN(Cc3ccccc3)CC2)c(Cl)c1)c1cccs1 | 4.54% |
| Cc1cc(CN2CCCC(OC(c3ccc(F)cc3)c3ccc(F)cc3)C2)ccc1O (stereo not given) | 4.88% |
| CCOC(=O)C1=C(C)NC(C)=C(C(=O)OCC)C1(C(=O)OCc1ccccc1)c1cccc(C(F)(F)F)c1 | 3.39% |
| CC(C)CNc1nc(N)nc2ccc3c(ccn3CC(C)C)c12 | -0.47% |
| CC(C)OC(=O)c1ccc(NC(=O)N[C@@H](Cc2ccc(O)cc2)C(=O)NC2CC3CCC(C2)N3Cc2ccccc2)cc1 (stereo not given in full) | 4.77% |
| CCNCc1cccc(-c2ccc3ccnc(N)c3c2)c1 | 3.12% |
| CCC(C)CN1CCN(c2cc(NC(=O)c3cccs3)ccn2)C(C)C1 (stereo not given) | 2.3% |
| COc1ccc(C2CC(c3cccs3)=NN2C(=O)c2ccccc2)cc1OC (stereo not given) | 1.98% |
| Cc1cccc2nc(-c3ccc(-c4ccc(CN5CCCC(N)C5)cc4)cc3)[nH]c12 (stereo not given) | 11% |

| SMILES | inhibition |
| --- | --- |
| CN(CCc1ccccn1)Cc1ccc(-c2ccc(-c3nc4ccccc4[nH]3)s2)cc1 | -1.13% |
| COc1ccc(-c2cc(C(F)(F)F)n3ncc(C(=O)Nc4cc(C)ccc4O)c3n2)cc1OC | 2.45% |
| CCCc1ccc(NC(=O)c2cccc(CN3CCCN(Cc4cccc(C#N)c4)CC3)c2)cc1 | -0.3% |
| Cc1cc(N[C@@H](CC(C)C)C(=O)NCCc2ccccc2)nc(Nc2ccccc2)n1 | 5.37% |
| COc1ccc2ncc(F)c(CCN3CC[C@H](NCc4cc(C#N)c5c(c4)OCCO5)[C@H](O)C3)c2c1 | 57.5% |
| Cc1cccc2nc(-c3ccc(-c4cccc(NC(=O)C(C)CN5CCN(C)CC5)c4)s3)[nH]c12 (stereo not given) | 10.8% |
| COc1cc2c(cc1OCCN1CCC(N)CC1)N(C(=O)/C=C/c1ccccc1Cl)CC2 | 10.8% |
| c1ccc(CNc2nc(NCCc3c[nH]cn3)nc(NCc3cccc4ccccc34)n2)cc1 | 0.21% |
| CCOC(=O)C(=O)N1c2ccc(OCC)cc2-c2c(ssc2=S)C1(C)C | 0.3% |
| O=S1(=O)C=C(c2ccccc2)CC1 | 1.28% |
| CN1CCN(c2ccc(Nc3ncc(C#N)c(Nc4ccccc4C(N)=O)n3)cc2)CC1 | 81.4% |
| N=C(N)Nc1ccc(NC(=O)Nc2ccc(NC(=N)N)cc2)cc1 | 0.77% |
| Cn1c(N)c(C(=O)CSc2nnc(-c3cccs3)n2Cc2ccccc2)c(=O)n(C)c1=O | 8.98% |
| Cc1ccccc1C1CCN(C2CCC(NC(=O)C3=Cc4cc(Cl)ccc4OC3)CC2)CC1 (stereo not given) | 2.37% |
| Cn1c(NC(=O)CCCCCNC(=O)c2ccc(O)c(-c3ccc(Cl)c(Cl)c3)c2)nc2ccccc21 | 1.73% |
| O=C(Nc1ccc(F)cc1)NC1CCN(CCCCCNC(=O)C2CC2c2ccc(Cl)c(Cl)c2)CC1 (stereo not given) | 1.54% |
| O=C(NCc1ccccc1)C1Cc2c([nH]c3ccc(Br)cc23)C2(CCN(Cc3ccccc3)CC2)N1 (stereo not given) | 3.23% |
| Cc1ccc(CNC(=O)[C@H](Cc2ccccc2)Nc2cc(C)nc(NCc3ccccc3C)n2)cc1 | 5.01% |
| COc1ccccc1CN1CCC(NC(=O)c2ccc(-c3ccc(N(C)C)cc3)s2)CC1 | 12.6% |
| Cc1ccc(O)cc1Nc1ccnc2ccc(-c3cccc(CN(C)C)c3)cc12 | -2.77% |

Molecular target: Glucose transporter (Leishmania mexicana) (UniProt O61059)
Assay: ST_JUDE_LEISH: Cytotoxicity at 2uM final concentration against transgenic Leishmania Mexicana promastigotes LmGT2 that are glucose transport deficient and complemented with the L. Mexicana glucose transporter 2. Activity is measured by DNA content using SYBR green in vitro
Type: functional

| SMILES | inhibition |
| --- | --- |
| COc1ccc(C2C(C(=O)Nc3cc(Cl)c(OC)cc3OC)c3ccccc3C(=O)N2C)cc1 (stereo not given) | -1.07% |
| CCOC(=O)c1ccc(NC(=O)N(Cc2ccc(-c3ccc(CN4CCNCC4)cc3)cc2)Cc2cccnc2)cc1 | 0.48% |
| Cc1cccc2nc(-c3ccc(-c4cccc(NC(=O)c5cnn6cccnc56)c4)cc3)[nH]c12 | 8.93% |
| N=C(NCCc1ccc(Cl)c(Cl)c1)c1ccc2ccccc2c1 | -2.5% |
| O=C(Nc1cccc(CN2CCCN(Cc3ccsc3)CC2)c1)c1cc2ccccc2s1 | -0.93% |
| O=C(Oc1ccc(C2CNCCc3c2cc(OC(=O)c2ccc(O)cc2)c(OC(=O)c2ccc(O)cc2)c3Cl)cc1)c1ccc(O)cc1 (stereo not given) | 4.76% |
| O=C(NCC1CCCCC1)c1cc(=O)c2ccccc2o1 | 11.7% |
| O=S(=O)(Nc1cc2c(cc1O)CCNCC2)c1ccc(-c2ccc(Cl)cc2)cc1 | 2.34% |
| CCc1cn(C)c2c(N3CCCC3=O)cc(C(=O)N[C@@H](Cc3ccccc3)[C@H](O)CNCc3cccc(OC)c3)cc12 | 2.88% |
| CC(C)(CNC(=O)C1CCN(Cc2ccoc2)CC1)c1nc(-c2ccc(Cl)c(O)c2)c(-c2ccncc2)[nH]1 | -2.68% |
| COc1cc(CN/C(=N/c2ccc(-c3ccccc3)cc2)Nc2ccc(C#N)cc2O)cc(OC)c1 | 0.77% |
| O=C(Nc1ccc(OC2CCN(Cc3ccccc3)CC2)c(Cl)c1)c1cccs1 | 4.68% |
| Cc1cc(CN2CCCC(OC(c3ccc(F)cc3)c3ccc(F)cc3)C2)ccc1O (stereo not given) | 0.78% |
| CCOC(=O)C1=C(C)NC(C)=C(C(=O)OCC)C1(C(=O)OCc1ccccc1)c1cccc(C(F)(F)F)c1 | 4.11% |
| CC(C)CNc1nc(N)nc2ccc3c(ccn3CC(C)C)c12 | -0.02% |
| CC(C)OC(=O)c1ccc(NC(=O)N[C@@H](Cc2ccc(O)cc2)C(=O)NC2CC3CCC(C2)N3Cc2ccccc2)cc1 (stereo not given in full) | -0.07% |
| CCNCc1cccc(-c2ccc3ccnc(N)c3c2)c1 | 4.03% |
| CCC(C)CN1CCN(c2cc(NC(=O)c3cccs3)ccn2)C(C)C1 (stereo not given) | 1.68% |
| COc1ccc(C2CC(c3cccs3)=NN2C(=O)c2ccccc2)cc1OC (stereo not given) | 5.57% |
| Cc1cccc2nc(-c3ccc(-c4ccc(CN5CCCC(N)C5)cc4)cc3)[nH]c12 (stereo not given) | 2.6% |

| SMILES | inhibition |
| --- | --- |
| CN(CCc1ccccn1)Cc1ccc(-c2ccc(-c3nc4ccccc4[nH]3)s2)cc1 | -2.7% |
| COc1ccc(-c2cc(C(F)(F)F)n3ncc(C(=O)Nc4cc(C)ccc4O)c3n2)cc1OC | 0.56% |
| CCCc1ccc(NC(=O)c2cccc(CN3CCCN(Cc4cccc(C#N)c4)CC3)c2)cc1 | 1.95% |
| Cc1cc(N[C@@H](CC(C)C)C(=O)NCCc2ccccc2)nc(Nc2ccccc2)n1 | 2.63% |
| COc1ccc2ncc(F)c(CCN3CC[C@H](NCc4cc(C#N)c5c(c4)OCCO5)[C@H](O)C3)c2c1 | 70.8% |
| Cc1cccc2nc(-c3ccc(-c4cccc(NC(=O)C(C)CN5CCN(C)CC5)c4)s3)[nH]c12 (stereo not given) | 10.3% |
| COc1cc2c(cc1OCCN1CCC(N)CC1)N(C(=O)/C=C/c1ccccc1Cl)CC2 | 12.8% |
| c1ccc(CNc2nc(NCCc3c[nH]cn3)nc(NCc3cccc4ccccc34)n2)cc1 | -0.28% |
| CCOC(=O)C(=O)N1c2ccc(OCC)cc2-c2c(ssc2=S)C1(C)C | 6.04% |
| O=S1(=O)C=C(c2ccccc2)CC1 | 1.41% |
| CN1CCN(c2ccc(Nc3ncc(C#N)c(Nc4ccccc4C(N)=O)n3)cc2)CC1 | 55.1% |
| N=C(N)Nc1ccc(NC(=O)Nc2ccc(NC(=N)N)cc2)cc1 | 0.04% |
| Cn1c(N)c(C(=O)CSc2nnc(-c3cccs3)n2Cc2ccccc2)c(=O)n(C)c1=O | 8.86% |
| Cc1ccccc1C1CCN(C2CCC(NC(=O)C3=Cc4cc(Cl)ccc4OC3)CC2)CC1 (stereo not given) | 1.59% |
| Cn1c(NC(=O)CCCCCNC(=O)c2ccc(O)c(-c3ccc(Cl)c(Cl)c3)c2)nc2ccccc21 | 2% |
| O=C(Nc1ccc(F)cc1)NC1CCN(CCCCCNC(=O)C2CC2c2ccc(Cl)c(Cl)c2)CC1 (stereo not given) | 2.31% |
| O=C(NCc1ccccc1)C1Cc2c([nH]c3ccc(Br)cc23)C2(CCN(Cc3ccccc3)CC2)N1 (stereo not given) | 1.63% |
| Cc1ccc(CNC(=O)[C@H](Cc2ccccc2)Nc2cc(C)nc(NCc3ccccc3C)n2)cc1 | 2.6% |
| COc1ccccc1CN1CCC(NC(=O)c2ccc(-c3ccc(N(C)C)cc3)s2)CC1 | 8.12% |
| Cc1ccc(O)cc1Nc1ccnc2ccc(-c3cccc(CN(C)C)c3)cc12 | 0.73% |
